# For some assays here: Measured potencies and affinities stand elsewhere.
# Assays:
# Design in all cases: scale not given: direction of the effect not stated beside the values
# [1] = target: Protein translocase subunit SecA (Escherichia coli (strain K12)) (UniProt P10408); assay: Assay to Identify E. coli SecA ATPase Inhibitors; assay type: functional; settings: 30 µM
# [2] = target: T1, Ubiquitin-activating enzyme e1, putative (Leishmania donovani (strain BPK282A1)) (UniProt E9BSI1); assay: Leishmania donovani Ubiquitin Activating Enzyme (LdE1); assay type: functional; settings: 30 µM
# T1 sequence (whole entry): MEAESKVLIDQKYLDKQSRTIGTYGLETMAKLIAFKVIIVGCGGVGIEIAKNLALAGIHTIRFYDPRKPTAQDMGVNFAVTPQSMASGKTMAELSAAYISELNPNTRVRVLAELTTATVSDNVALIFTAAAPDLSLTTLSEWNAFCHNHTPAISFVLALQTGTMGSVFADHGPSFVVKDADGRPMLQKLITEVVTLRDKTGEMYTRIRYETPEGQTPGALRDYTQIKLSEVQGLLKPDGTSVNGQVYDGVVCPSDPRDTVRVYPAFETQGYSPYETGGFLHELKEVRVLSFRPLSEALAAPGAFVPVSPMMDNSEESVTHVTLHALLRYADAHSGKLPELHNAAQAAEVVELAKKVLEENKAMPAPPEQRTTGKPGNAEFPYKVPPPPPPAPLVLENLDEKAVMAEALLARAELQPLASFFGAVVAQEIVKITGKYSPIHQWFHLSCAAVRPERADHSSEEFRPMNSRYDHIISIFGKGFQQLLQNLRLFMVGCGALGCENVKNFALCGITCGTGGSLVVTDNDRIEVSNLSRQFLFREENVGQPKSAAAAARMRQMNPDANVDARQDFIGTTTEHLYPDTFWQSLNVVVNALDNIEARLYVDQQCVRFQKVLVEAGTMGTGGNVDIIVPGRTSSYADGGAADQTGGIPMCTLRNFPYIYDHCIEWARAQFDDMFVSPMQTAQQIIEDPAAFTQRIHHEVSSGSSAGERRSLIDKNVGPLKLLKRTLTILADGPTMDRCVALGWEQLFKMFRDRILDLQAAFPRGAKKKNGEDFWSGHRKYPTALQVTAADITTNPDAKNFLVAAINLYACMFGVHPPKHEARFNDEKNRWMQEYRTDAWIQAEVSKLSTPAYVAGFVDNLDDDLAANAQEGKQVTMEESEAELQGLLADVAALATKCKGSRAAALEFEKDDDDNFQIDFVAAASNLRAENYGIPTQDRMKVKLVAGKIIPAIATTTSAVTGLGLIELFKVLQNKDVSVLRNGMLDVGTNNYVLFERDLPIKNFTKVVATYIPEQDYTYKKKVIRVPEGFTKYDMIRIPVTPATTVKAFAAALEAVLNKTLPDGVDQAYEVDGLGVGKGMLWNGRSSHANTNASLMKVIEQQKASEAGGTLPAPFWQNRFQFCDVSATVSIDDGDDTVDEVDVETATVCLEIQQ
# [3] = target: AMP-activated protein kinase, AMPK (Homo sapiens) (UniProt P54646+O43741+P54619+Q9UGJ0+Q9Y478+Q13131+Q9UGI9); assay: AMP-dependent Kinase enzyme assay. An in vitro enzyme assay that detects ADP turnover that is directly proportional to AMPK activity. This uses naive AMPK that is activated during the assay with MK-8722; assay type: functional; settings: 30 µM
# [4] = target: Sialic acid-binding Ig-like lectin 9 (Homo sapiens) (UniProt Q9Y336); assay: Hs-Siglec9 ALPHAscreen SOP 20170721; settings: 10 µM
# Sequence of Sialic acid-binding Ig-like lectin 9 (Homo sapiens) (Q9Y336 whole entry): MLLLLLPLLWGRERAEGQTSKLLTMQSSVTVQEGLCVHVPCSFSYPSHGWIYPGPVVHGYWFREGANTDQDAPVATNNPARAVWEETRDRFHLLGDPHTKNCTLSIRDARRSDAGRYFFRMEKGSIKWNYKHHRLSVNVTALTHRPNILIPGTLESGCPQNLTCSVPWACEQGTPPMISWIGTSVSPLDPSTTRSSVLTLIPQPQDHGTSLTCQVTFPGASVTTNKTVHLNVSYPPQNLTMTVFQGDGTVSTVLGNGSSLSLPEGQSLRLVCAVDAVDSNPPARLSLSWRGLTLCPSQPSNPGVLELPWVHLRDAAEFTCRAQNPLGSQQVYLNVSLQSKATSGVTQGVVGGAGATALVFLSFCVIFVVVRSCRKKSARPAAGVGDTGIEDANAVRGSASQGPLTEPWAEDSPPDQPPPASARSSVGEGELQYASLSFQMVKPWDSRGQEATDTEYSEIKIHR
# Trypanosoma cruzi = assay: Trypanosoma cruzi phosphomannomutase and mannose-1-phosphate guanylyltransferase assay; assay type: functional; settings: 10 µM
# [5] = target: T2, Arginase-2, mitochondrial (Homo sapiens) (UniProt P78540); assay: in vitro enzyme assay to detect the production of urea directly proportional to the activity of Arginase II; assay type: functional; settings: 33.3 µM; note: in the data most compounds retested in dose-response had high values
# T2 sequence (whole entry): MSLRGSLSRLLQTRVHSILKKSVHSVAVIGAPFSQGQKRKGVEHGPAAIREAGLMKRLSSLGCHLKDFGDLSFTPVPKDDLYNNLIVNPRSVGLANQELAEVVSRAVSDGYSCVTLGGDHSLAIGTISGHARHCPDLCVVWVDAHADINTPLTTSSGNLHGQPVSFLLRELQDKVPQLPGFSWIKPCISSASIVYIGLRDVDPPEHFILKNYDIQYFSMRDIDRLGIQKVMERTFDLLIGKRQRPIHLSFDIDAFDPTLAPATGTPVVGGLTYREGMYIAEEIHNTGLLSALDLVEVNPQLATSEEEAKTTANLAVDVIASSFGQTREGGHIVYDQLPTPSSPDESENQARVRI
# [6] = target: T3, Proteasome subunit beta (Trypanosoma cruzi) (UniProt O96673); assay: Trypanosoma cruzi proteasome chymotrypsin-like activity (TcProtChymo) assay.; note: in the data most compounds retested in dose-response had high values; assay type: functional; settings: 9.37 µM
# T3 sequence (whole entry): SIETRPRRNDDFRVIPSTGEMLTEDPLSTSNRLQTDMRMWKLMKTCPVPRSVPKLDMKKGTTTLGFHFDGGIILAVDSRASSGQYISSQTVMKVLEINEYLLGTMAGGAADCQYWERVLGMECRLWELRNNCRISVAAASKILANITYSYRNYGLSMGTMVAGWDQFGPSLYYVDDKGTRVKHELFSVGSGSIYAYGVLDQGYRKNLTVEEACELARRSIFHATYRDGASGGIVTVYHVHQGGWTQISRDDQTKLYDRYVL
# Homo sapiens = species on record: Homo sapiens; assay: To identify inhibition of the IFN signalling (Jak-Stat) pathway via expression of an eGFP reporter gene under the control of an IFN-stimulated response element (ISRE) containing MxA promoter.; assay type: functional; settings: 30 µM
# [7] = target: T4, Tyrosyl-tRNA synthetase, putative (Trypanosoma cruzi (strain CL Brener)) (UniProt Q4DSP6); assay: Trypanosoma cruzi tyrosyl tRNA synthetase (TcYRS) _High Tyrosine SOP; assay type: functional; settings: 30 µM; note: in the data most compounds retested in dose-response had high values
# T4 sequence (whole entry): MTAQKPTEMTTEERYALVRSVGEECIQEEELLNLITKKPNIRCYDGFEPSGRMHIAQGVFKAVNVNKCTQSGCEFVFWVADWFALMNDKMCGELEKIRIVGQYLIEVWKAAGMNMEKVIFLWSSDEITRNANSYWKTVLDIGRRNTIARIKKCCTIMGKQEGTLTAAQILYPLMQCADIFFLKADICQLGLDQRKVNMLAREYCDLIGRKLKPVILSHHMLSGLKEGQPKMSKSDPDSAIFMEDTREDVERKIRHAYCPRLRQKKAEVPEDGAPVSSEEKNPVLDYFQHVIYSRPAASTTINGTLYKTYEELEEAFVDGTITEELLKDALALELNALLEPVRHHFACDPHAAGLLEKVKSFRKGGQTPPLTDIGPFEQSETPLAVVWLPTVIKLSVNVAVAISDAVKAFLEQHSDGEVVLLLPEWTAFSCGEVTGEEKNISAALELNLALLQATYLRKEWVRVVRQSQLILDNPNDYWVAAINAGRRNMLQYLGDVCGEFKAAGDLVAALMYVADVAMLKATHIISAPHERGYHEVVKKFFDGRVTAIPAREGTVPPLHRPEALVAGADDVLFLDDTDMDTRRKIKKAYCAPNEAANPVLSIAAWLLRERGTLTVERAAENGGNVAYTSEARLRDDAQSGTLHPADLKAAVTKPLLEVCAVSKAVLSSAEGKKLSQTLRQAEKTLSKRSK
# [8] = target: T4, Tyrosyl-tRNA synthetase, putative (Trypanosoma cruzi (strain CL Brener)); assay: Trypanosoma cruzi tyrosyl tRNA synthetase (TcYRS) SOP; assay type: functional; settings: 30 µM
# [9] = target: Chromo domain-containing protein 1 (Saccharomyces cerevisiae (strain ATCC 204508 / S288c) (Baker's yeast)) (UniProt P32657); assay: ScCHD-1 Enzyme Inhibition Assay; assay type: functional; settings: 30 µM; note: in the data most compounds retested in dose-response had high values
# Sequence of Chromo domain-containing protein 1 (Saccharomyces cerevisiae (strain ATCC 204508 / S288c) (Baker's yeast)) (P32657 whole entry, the tested form may be a part): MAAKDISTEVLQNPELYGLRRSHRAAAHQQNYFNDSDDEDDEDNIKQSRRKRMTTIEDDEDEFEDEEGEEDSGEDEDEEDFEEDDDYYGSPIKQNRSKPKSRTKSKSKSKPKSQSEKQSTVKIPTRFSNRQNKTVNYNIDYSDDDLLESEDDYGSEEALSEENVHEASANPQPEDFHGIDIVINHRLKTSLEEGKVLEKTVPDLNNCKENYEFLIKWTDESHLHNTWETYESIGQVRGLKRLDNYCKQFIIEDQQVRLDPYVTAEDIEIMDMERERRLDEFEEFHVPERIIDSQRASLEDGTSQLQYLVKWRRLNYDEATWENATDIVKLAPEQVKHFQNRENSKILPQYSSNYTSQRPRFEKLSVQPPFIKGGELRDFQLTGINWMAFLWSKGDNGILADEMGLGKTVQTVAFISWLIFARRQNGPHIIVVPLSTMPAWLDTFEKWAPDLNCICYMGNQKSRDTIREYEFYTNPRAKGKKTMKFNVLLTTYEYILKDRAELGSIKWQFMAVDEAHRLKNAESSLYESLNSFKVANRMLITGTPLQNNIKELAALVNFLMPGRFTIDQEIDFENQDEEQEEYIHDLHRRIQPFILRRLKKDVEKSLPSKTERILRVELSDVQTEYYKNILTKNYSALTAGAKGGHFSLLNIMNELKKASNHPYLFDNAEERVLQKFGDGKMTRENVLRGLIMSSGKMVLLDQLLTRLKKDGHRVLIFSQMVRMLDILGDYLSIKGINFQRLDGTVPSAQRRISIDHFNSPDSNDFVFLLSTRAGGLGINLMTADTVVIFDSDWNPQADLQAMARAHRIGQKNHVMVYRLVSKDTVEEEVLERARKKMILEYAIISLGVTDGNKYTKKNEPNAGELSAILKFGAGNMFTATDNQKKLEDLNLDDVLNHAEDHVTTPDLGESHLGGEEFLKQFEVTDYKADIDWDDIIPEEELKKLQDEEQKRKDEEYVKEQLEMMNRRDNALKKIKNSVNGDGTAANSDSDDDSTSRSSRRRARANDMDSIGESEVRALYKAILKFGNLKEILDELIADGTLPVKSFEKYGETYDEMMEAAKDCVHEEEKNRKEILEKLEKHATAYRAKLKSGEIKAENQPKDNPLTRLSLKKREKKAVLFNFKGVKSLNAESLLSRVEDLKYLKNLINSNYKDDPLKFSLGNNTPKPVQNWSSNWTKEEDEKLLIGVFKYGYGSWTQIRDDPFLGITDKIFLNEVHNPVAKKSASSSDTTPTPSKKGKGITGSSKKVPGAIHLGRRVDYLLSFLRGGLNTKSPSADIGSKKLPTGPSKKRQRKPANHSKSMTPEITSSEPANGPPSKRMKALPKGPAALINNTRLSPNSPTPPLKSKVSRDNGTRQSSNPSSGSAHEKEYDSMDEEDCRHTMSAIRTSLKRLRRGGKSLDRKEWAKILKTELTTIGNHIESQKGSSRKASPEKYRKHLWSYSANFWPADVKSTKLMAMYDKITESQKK
# Sequence of Protein translocase subunit SecA (Escherichia coli (strain K12)) (P10408 whole entry): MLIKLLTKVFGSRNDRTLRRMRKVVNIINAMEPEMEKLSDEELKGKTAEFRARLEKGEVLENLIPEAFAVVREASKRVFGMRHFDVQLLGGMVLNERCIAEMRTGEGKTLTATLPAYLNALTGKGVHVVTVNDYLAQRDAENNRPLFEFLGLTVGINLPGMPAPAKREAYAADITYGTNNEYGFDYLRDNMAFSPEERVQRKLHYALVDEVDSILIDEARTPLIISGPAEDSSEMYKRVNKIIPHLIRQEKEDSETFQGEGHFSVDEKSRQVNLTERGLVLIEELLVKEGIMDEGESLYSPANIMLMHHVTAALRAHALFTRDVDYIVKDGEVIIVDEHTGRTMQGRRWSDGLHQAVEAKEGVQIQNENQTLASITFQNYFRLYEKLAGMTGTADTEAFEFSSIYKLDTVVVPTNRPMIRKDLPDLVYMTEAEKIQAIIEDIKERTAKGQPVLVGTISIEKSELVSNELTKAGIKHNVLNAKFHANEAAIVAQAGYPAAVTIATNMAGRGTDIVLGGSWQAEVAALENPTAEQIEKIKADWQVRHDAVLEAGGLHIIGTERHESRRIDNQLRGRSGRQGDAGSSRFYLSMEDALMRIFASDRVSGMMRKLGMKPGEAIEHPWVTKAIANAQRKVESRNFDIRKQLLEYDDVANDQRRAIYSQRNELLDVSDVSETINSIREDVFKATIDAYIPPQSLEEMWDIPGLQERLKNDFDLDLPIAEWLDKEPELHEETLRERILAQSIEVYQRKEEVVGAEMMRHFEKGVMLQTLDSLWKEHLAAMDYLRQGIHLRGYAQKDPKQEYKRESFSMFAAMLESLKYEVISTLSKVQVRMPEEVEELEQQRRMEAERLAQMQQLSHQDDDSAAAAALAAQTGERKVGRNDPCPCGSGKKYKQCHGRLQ
SMILES,Percent Effect [1],Percent Effect [2],Percent Effect [3],Percent Effect [4],Percent Effect (Trypanosoma cruzi),Percent Effect [5],Percent Effect [6],Percent Effect (Homo sapiens),Percent Effect [7],Percent Effect [8],Percent Effect [9]
CN1CCN(C2CCN(CCOc3ccc(F)cc3)CC2)C1=O,-8.87%,2.6%,0.436%,-4%,-3.18%,-0.356%,4.05%,37.8%,0%,0%,-7.75%
Cc1ncsc1C(=O)N(C)Cc1cccc(Cl)c1,0.989%,18.4%,-2.9%,-2.59%,2.44%,-2.3%,20.6%,7.48%,5.39%,19.5%,-10.9%
CCCc1noc(CCC(=O)NC(C)c2nnc3n2CCCCC3)n1 (configuration not stated),-0.578%,8.11%,-6.02%,5.58%,-2.64%,5.21%,19.5%,3.01%,3.23%,8.64%,-5.75%
CS(=O)(=O)N1CC[C@H]2O[C@H](C(=O)NCCc3ccncc3)CC[C@H]21,-7.37%,0%,5.86%,-3.48%,-2.51%,-57.5%,-1.03%,15%,2.08%,-15%,3.45%
COc1cc(CC(O)CO)c(OC)c2c1OCO2 (configuration not stated),-6.55%,14.7%,-12.3%,4.03%,6.29%,-12.5%,9.8%,5.7%,8.47%,15.4%,-21.2%
CC(C)(C)N1CCCN(C(=O)c2csc(S(N)(=O)=O)c2)CC1,-8.14%,0%,1.87%,-9.76%,-5.57%,-2.73%,-0.258%,-7.17%,-3.23%,-6.17%,-1.28%
Cc1cc(C(=O)NCc2cccnc2OC(C)C)no1,-2.03%,8.11%,-0.722%,4.58%,-5.19%,4.41%,3.42%,27.8%,6.4%,13.6%,-0.257%
O=C(c1ccnnc1)N1C[C@H](Oc2cccnc2)[C@H]2OCCC[C@H]21,-5.64%,0%,-1.06%,-4.69%,0.781%,-0.417%,4.65%,-14.6%,11.9%,15.8%,-3.24%
COc1ccnc(N2CCN(C(=O)CCc3nccs3)CC2)n1,0.0461%,8.11%,-3.33%,0.0327%,-1.54%,-2.38%,12.1%,14.1%,2.65%,7.32%,-3.79%
O=C(c1cc(COc2ccc3c(c2)OCO3)[nH]n1)N1CC=CC1CO (configuration not stated),-3.88%,-2.74%,9.97%,22.3%,-5.36%,0.399%,15.3%,9.04%,3.12%,-8.64%,0.567%
CN(C)CCO[C@H]1CN(Cc2cccc(C#N)c2)[C@@H]2COC[C@H]12,-3.05%,5.33%,0.409%,2.27%,2.32%,-44.6%,9.91%,-12.1%,6.25%,17.5%,-5.99%
Cc1nn(C)c(C)c1C1CCCN1C(=O)CCNc1ncccn1 (configuration not stated),-5.59%,18.4%,-8.92%,11.3%,5.32%,-8.63%,-1.1%,-2.96%,3.45%,18.5%,-4.96%
COc1ncccc1NC(=O)NCC(O)c1ccc(F)cc1F (configuration not stated),-1.59%,-6.33%,2.46%,1.59%,-3.79%,5.38%,20.6%,15.3%,2.08%,5.06%,-13.8%
Cn1ncc2c1CCCC2NCc1ccc(Cl)s1 (configuration not stated),-4.36%,13%,-34.6%,-13.6%,-1.08%,2.74%,12.2%,9.39%,6.67%,11.8%,-19.4%
Nc1nccc(NCc2cc3n(n2)CCCN(C2CCCCC2)C3)n1,-1.87%,13.7%,-1.77%,1.73%,-0.198%,-1.2%,24.4%,2.07%,9.38%,23.5%,-4.35%
c1ccc(-c2cnc(CN3CCn4c(nnc4C4CC4)C3)o2)cc1,3.62%,13.2%,-0.492%,0.484%,-0.564%,6.9%,10%,18.2%,6.37%,17.1%,-9.44%
CCc1nc(CN2CCOC(Cn3nc(C)nc3C)C2)no1 (configuration not stated),-1.49%,23.7%,2.58%,-7.19%,-2.33%,4.32%,3.64%,5.43%,8.37%,18.5%,-6.23%
O=C(NCCNc1ncccn1)C1CCN(c2ncccn2)CC1,-4.14%,10.8%,-3.16%,5.87%,7.71%,-4.62%,5.57%,26.3%,-10.9%,13.4%,1.05%
CCOCC1CN(C(=O)C2=CCCC2)Cc2cnn(CC)c21 (configuration not stated),-2.5%,16.2%,-0.303%,0.664%,3.62%,3.5%,19.9%,9.89%,3.24%,12.8%,-2.18%
CCCc1nc(C)cc(N2CCC3(CCC(=O)N(CC4CC4)C3)CC2)n1,-2.3%,8.11%,-0.987%,3.81%,-3.03%,3.23%,8.67%,1.04%,-5.38%,13.6%,-4%
COCC1c2c(cnn2C)CCN1Cc1ccoc1 (configuration not stated),-4.26%,-2.7%,3.57%,2.05%,-1.95%,-1.67%,0.0845%,-9.84%,0.99%,3.66%,2.42%
Cc1cccc(-c2nc(C)nn2CC(=O)N(C)C2CC2)c1,-4.92%,15.6%,4.09%,7.36%,3.18%,-3.2%,3.55%,5.06%,6.8%,21.9%,-3.56%

# Reference: ChEMBL document CHEMBL3988442, “University of Dundee, Small-Polar-MMV Screening Library” (2021)
